Measurements taken from PubChem BioAssay (NCATS).
Inconclusive results are not listed. Calls of active or inactive are those of the source. Unless noted, calls come from the whole dose curve; as a rule, active = well fitted curve in the direction sought with a large enough effect; inconclusive = small, poorly fitted or top-dose-only effect, or another doubt; inactive = no such curve, though single readings can be large; an effect the other way counts as inactive or inconclusive.

Assays:
[1] = Natriuretic polypeptide receptor (hNpr1) antagonism - Pilot counterscreen GloSensor control cell line (AID 1347045; calls by dose curve; note: series mostly up to about 38 µM)
Outline: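 Control counterscreen: luciferase cGMP-biosensor HEK293 cells (no Npr1) received compound for 30 min at room temperature after GloSensor substrate loading. Luminescence was measured before and 20 min after soluble guanylyl cyclase activation by 50 uM nitroprusside.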

[2] = molecular target: Atrial natriuretic peptide receptor 2 (Homo sapiens) (UniProt P20594); assay: Natriuretic polypeptide receptor (hNpr2) antagonism - Pilot subtype selectivity assay (AID 1347050; calls by dose curve)
Outline: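 Luminescence from a genetically encoded cGMP luciferase biosensor in hNpr2-expressing HEK293 cells is read before and 20 min after adding 1 nM hNppC. Test compounds, in interplate 1:5 titrations, are added 30-50 min ahead of the agonist.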

[3] = NS1 protein of Zika virus - qHTS assay to identify small molecule inhibitors in human HEK 293 cells (AID 1347053); note: series mostly up to about 46 µM; nearly all actives have a fitted effect of over 55% in size
Outline: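 In this cell-based screen, HEK 293 cultures received compound for one hour before Zika MR766 at MOI = 0.5. NS1 was quantified 24 hours later by TR-FRET, normalized to virus-free wells and infected wells.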

[4] = molecular target: T1, Tyrosine-protein phosphatase non-receptor type substrate 1 (Homo sapiens) + Leukocyte surface antigen CD47 (Homo sapiens) (UniProt P78324+Q08722); assay: CD47-SIRPalpha protein protein interaction - LANCE assay qHTS validation (AID 1347057; active = well fitted curve in the direction sought with a large enough effect in the signal ratio, with a control signal flat, not every such curve was filed as active; the % refers to the signal ratio; note: series mostly up to about 38 µM)
Outline: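 Inhibition of soluble CD47/SIRPalpha ectodomain association by titrated compounds, measured as 665/615 nm time-resolved FRET ratio after sequential 30 min room-temperature incubations.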

[5] = molecular target: T1, Tyrosine-protein phosphatase non-receptor type substrate 1 (Homo sapiens) + Leukocyte surface antigen CD47 (Homo sapiens); assay: CD47-SIRPalpha protein protein interaction - Alpha assay qHTS validation (AID 1347059);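 note: bead proximity luminescence from CD47 binding SIRPalpha after compound preincubation with SIRPalpha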
Outline: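 SIRPalpha-biotin 25 nM + cpd, 30 min RT, dark; add CD47-His 12.5 nM, 30 min; add Ni-NTA/SAV beads 10 ug/mL, 30 min; AlphaScreen. Buffer PBS pH 7.4 + 0.05% IGEPAL CA-630. Non-biotinylated SIRPalpha as control inhibitor.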

[6] = molecular target: Parathyroid hormone/parathyroid hormone-related peptide receptor (Homo sapiens) (UniProt Q03431); assay: qHTS for PTHR1 Agonists: Optimization Screen against the NCGC LOPAC library (AID 1347079);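 note: GloSensor cAMP luminescence in HEK-293 GP2 cells expressing human PTHR1 with IBMX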
Outline: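 HEK-293 GP2 cells, PTHR1 + GloSensor cAMP; 3000 cells/well, o/n. Luciferin + IBMX 0.5mM each (stock), 1 hr 37C. Cpd titration, 1 hr 37C. Lum after 15 min RT. Ctrl M-PTH(1-15) top 10uM.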

[7] = molecular target: Atrial natriuretic peptide receptor 1 (Homo sapiens) (UniProt P16066); assay: Natriuretic polypeptide receptor (hNpr1) antagonism - Pilot screen (AID 1347049; calls by dose curve;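 note: agonist-evoked cGMP luminescence read 20 min after hNppA addition; series mostly up to about 58 µM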)
Outline: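 cGMP-sensor HEK293/hNpr1 cells, 1500/well, plated overnight at 37C. 2% GloSensor reagent, 2 h RT. Compound (23 nL pin transfer) 30 min RT, baseline luminescence pre-read. 0.1 nM hNppA, 20 min RT, post-read.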

[8] = qHTS of pediatric cancer cell lines to identify multiple opportunities for drug repurposing: Primary screen for TC32 cells (AID 1347089); note: nearly all actives have a fitted effect of over 60% in size; note: potency is the fitted concentration of half-maximal effect
Outline: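 Luminescent ATP read-out (CellTiter-Glo) of metabolically active TC32 cells after 48 h exposure. Concentration-response curves came from 11-point (MIPE, 0.78 nM–46 µM) or 8-point (NPC, 0.59 nM–46 µM) primary titrations; follow-up used 11 points.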

Measured: Potency

Parathyroid hormone/parathyroid hormone-related peptide receptor (Homo sapiens), sequence (Q03431 whole entry, looked up): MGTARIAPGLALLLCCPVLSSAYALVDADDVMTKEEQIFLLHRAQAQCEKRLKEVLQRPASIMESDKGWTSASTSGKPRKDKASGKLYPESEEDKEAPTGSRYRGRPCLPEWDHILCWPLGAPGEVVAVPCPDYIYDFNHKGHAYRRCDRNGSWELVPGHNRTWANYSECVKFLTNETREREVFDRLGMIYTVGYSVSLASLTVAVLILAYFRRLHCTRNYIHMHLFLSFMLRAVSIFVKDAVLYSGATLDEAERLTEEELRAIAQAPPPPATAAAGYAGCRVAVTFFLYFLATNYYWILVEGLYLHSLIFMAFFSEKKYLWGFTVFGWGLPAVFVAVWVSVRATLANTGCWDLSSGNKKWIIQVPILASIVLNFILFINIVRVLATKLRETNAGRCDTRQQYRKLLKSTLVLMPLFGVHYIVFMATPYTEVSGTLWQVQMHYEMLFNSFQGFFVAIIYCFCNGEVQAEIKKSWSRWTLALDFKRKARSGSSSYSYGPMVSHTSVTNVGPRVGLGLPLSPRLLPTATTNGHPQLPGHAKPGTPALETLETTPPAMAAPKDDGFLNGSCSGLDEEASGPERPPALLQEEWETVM
Atrial natriuretic peptide receptor 2 (Homo sapiens), sequence (P20594 whole entry, looked up): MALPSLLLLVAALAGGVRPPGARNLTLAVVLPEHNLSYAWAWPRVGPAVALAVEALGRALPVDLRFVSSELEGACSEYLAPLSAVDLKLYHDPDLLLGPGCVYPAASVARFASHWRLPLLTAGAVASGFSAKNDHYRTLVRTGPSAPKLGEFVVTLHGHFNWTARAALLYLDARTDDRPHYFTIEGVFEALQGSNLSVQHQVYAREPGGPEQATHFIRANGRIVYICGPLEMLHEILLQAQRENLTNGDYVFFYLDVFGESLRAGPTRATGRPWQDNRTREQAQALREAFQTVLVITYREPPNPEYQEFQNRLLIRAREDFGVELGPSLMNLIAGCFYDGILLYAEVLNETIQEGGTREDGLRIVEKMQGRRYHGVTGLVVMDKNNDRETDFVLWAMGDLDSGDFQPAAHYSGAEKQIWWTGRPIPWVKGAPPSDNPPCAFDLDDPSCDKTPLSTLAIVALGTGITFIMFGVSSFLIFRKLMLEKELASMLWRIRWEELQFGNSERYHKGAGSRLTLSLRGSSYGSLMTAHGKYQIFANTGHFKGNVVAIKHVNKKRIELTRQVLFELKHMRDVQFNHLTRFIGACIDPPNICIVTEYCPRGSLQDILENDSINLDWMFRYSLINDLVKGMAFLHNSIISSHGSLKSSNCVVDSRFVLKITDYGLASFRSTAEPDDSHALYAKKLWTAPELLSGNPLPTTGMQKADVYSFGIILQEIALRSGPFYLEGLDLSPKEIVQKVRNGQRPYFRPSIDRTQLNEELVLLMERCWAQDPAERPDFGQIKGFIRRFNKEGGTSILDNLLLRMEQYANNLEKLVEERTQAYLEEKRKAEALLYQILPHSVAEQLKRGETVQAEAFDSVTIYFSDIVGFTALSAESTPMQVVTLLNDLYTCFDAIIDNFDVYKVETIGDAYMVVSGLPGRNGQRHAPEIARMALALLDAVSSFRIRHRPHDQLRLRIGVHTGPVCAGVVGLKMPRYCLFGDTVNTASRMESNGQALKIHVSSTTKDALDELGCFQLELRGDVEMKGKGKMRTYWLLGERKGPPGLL
Atrial natriuretic peptide receptor 1 (Homo sapiens), sequence (P16066 whole entry, looked up): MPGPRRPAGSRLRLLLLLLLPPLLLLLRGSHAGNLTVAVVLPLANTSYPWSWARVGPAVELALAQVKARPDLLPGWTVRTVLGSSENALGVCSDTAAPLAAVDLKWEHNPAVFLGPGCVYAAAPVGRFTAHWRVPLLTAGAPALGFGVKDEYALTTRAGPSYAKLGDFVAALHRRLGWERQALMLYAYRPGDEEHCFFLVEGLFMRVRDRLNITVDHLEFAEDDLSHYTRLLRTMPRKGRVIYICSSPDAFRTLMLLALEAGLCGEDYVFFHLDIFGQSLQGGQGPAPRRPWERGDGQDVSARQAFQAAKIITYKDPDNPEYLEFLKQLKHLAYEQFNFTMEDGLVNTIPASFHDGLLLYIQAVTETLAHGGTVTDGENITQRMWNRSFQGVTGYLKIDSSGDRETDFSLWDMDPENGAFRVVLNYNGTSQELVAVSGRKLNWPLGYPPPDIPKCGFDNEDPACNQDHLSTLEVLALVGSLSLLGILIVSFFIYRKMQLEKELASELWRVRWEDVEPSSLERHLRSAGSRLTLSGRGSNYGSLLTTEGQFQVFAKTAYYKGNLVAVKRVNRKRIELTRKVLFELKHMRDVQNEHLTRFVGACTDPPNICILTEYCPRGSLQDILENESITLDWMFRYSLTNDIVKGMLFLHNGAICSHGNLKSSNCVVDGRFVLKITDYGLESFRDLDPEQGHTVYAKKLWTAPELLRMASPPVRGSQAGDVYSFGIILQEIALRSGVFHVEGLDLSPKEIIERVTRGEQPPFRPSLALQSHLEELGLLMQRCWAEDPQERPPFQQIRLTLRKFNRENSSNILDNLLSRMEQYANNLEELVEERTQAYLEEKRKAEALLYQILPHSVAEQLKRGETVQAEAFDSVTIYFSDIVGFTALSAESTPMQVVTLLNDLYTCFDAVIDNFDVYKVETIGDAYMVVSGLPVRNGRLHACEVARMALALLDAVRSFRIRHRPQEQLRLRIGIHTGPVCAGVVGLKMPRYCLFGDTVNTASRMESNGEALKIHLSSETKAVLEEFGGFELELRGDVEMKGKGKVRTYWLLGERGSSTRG
T1 sequence (P78324 whole entry, looked up, the tested form may be a part): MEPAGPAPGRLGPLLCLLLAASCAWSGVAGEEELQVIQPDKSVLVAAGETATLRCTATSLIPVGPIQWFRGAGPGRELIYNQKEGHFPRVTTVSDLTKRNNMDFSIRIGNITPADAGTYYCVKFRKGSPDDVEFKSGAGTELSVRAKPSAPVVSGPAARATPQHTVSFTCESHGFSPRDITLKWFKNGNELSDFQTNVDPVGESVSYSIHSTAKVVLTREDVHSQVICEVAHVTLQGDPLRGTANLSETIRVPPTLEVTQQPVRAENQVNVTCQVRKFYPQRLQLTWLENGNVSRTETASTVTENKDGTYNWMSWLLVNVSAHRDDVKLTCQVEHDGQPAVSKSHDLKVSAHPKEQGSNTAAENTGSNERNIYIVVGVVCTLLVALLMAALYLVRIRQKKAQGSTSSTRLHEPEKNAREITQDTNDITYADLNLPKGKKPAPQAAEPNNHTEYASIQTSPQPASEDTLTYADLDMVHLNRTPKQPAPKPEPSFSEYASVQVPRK
T1 sequence (Q08722 whole entry, looked up, the tested form may be a part): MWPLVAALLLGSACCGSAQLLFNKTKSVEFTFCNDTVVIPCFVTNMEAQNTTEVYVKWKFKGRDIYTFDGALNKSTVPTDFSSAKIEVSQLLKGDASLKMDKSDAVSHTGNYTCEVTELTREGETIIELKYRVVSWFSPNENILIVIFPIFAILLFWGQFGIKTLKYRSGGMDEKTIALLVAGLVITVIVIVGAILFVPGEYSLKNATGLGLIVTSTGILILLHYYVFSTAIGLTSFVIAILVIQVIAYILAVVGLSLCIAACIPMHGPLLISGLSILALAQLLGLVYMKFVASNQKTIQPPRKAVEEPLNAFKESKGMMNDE

CNCCC(Oc1ccccc1C)c1ccccc1 (configuration not stated)
not listed: [7] | [8]
inactive: all other assays above

COC(=O)[C@H]1[C@H]2C[C@H]3c4[nH]c5ccccc5c4CCN3C[C@H]2CC[C@@H]1O
inactive: [7] | [2] | [3] | [6]

CC[C@H](C)C(=O)O[C@H]1CCC=C2C=C[C@H](C)[C@H](CC[C@@H]3C[C@@H](O)CC(=O)O3)[C@H]21
not listed: [8]
inactive: all other assays above

CCCSS/C(CCO)=C(\C)N(C=O)Cc1cnc(C)nc1N
inactive: [3]

O=C1CCC(c2ccc(-n3ccnc3)cc2)=NN1
not listed: [8]
inactive: all other assays above

C[N+]1(CCCCC[N+]2(C)CCCC2)CCCC1
not listed: [7] | [8]
inactive: all other assays above

C[C@]12CC[C@@H]3c4ccc(O)cc4CC[C@H]3[C@@H]1CC[C@@H]2O
inactive: [7] | [2] | [3] | [6]

COc1cc2c(cc1O)CC[C@@H]1[C@@H]2CC[C@]2(C)[C@@H](O)CC[C@@H]12
not listed: [2] | [8]
inactive: all other assays above

CCCCOc1cc(C(=O)NCCN(CC)CC)c2ccccc2n1
inactive: [3]

Oc1c(I)cc(I)c2cccnc12
inactive: [3]

C1CCc2nnnn2CC1
not listed: [6] | [8]
inactive: all other assays above

O=C(O)c1cc2cc(Cc3cccnc3)ccc2o1
not listed: [8]
inactive: all other assays above

Oc1ccc(O)cc1
not listed: [1] | [8]
inactive: all other assays above

CC(C)C[C@H]1C(=O)N2CCC[C@H]2[C@]2(O)O[C@](NC(=O)[C@@H]3C=C4c5cccc6[nH]c(Br)c(c56)C[C@H]4N(C)C3)(C(C)C)C(=O)N12
inactive: [7] | [2] | [5] | [6]

O=C(O)CCCCC(=O)O
inactive: [3] | [8]

CC(CCc1ccccc1)NCC(O)c1ccc(O)c(C(N)=O)c1 (configuration not stated)
not listed: [1] | [8]
inactive: all other assays above

C[C@]12C=CC(=O)C=C1CC[C@@H]1[C@@H]2[C@@H](O)C[C@@]2(C)[C@H]1CC[C@]2(O)C(=O)CO
inactive: [3]

CCCn1c(=O)[nH]c(=O)c2[nH]cnc21
not listed: [8]
inactive: all other assays above

COc1c(C)c2c(c(O)c1C/C=C(\C)CCC(=O)O)C(=O)OC2
inactive: [3]
active: [8] 664 nM

CCC(NC(C)C)C(O)c1ccc(O)c(O)c1 (configuration not stated)
not listed: [6] | [8]
inactive: all other assays above

CNCCC=C1c2ccccc2CCc2ccccc21
inactive: [7] | [3] | [4] | [5] | [6]

N[C@H](CO)C(=O)O
not listed: [8]
inactive: all other assays above

O=C(CCN1CCC(c2ccccc2)C1)c1ccc2c(c1)OCCO2 (configuration not stated)
inactive: [3]

CC(=O)O[C@H]1C[C@@H]2CC[C@@H]3[C@H](CC[C@@]4(C)[C@H]3C[C@H]([N+]3(C)CCCCC3)[C@@H]4OC(C)=O)[C@@]2(C)C[C@@H]1[N+]1(C)CCCCC1
not listed: [8]
inactive: all other assays above

CC1(C)CCC(NC(=O)[C@@H](N)CCC(=O)O)CC1
not listed: [1] | [8]
inactive: all other assays above

CN(C/C=C/c1ccccc1)Cc1cccc2ccccc12
inactive: [3]

C/C=C(/C(=C/C)c1ccc(O)cc1)c1ccc(O)cc1
inactive: [3] | [8]

CC(C)COC(=O)OCN1C(=O)CN(CCN2CC(=O)N(COC(=O)OCC(C)C)C(=O)C2)CC1=O
not listed: [8]
inactive: all other assays above

Nc1cc(Cl)c(NC2=NCCN2)c(Cl)c1
not listed: [8]
inactive: all other assays above

C[C@@H]1C(=O)NC2=Nc3cccc(Cl)c3CN21
not listed: [8]
inactive: all other assays above

CCCC1O[C@@H]2C[C@H]3[C@@H]4CCC5=CC(=O)C=C[C@]5(C)[C@H]4[C@@H](O)C[C@]3(C)[C@]2(C(=O)CO)O1 (some centres not stated)
not listed: [8]
inactive: all other assays above
